Experimental data as given in PubChem BioAssay AID1259417 (TB Discovery Research, Infectious Disease Research Institute, 2018).
Among all 1,100 compounds or so, about 760 (69%) were called active. How the calls were made is not given here. The set was probably picked from earlier hits. Some of the results follow.

Assay: M. tuberculosis growth inhibition, HTS (AID 1259417);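 further: bacteria grown with compound for 5 days at 37 °C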
Conditions: stronger effect = higher value, concentration not given here
[1] = M. tuberculosis DsRed fluorescence growth inhibition
[2] = M. tuberculosis growth inhibition

| SMILES | inhibition [1] | inhibition [2] |
| --- | --- | --- |
| CC(C)OC(=O)CSc1nnc(-c2ccc(N(C)C)cc2)o1 | 81.3% (active) | 91.9% |
| NC(=O)c1c(NC(=O)c2ccc([N+](=O)[O-])s2)sc2c1CCN(Cc1ccccc1)C2 | 25.9% (inactive) | 2.21% |
| COC(=O)COc1cccc(NC(=O)c2ccc(Cl)cc2)c1 | 50% (active) | 72.5% |
| O=C(Nc1nnc(-c2ccc3c(c2)CCCC3)o1)c1ccco1 | 9.46% (inactive) | 22.5% |
| CCOc1cccc(N2C(=O)CC(SC(N)=NN=C(C)c3ccc(Cl)s3)C2=O)c1 (configuration not stated) | 6.46% (inactive) | -10.4% |
| COC(=O)c1ccc2nc(C)cc(Nc3ccc(OCc4ccccc4)cc3)c2c1 | 92.1% (active) | 99.7% |
| NC(=O)C1CCN(C2=NC(=O)C(=Cc3ccc(Cl)cc3Cl)S2)CC1 | 100% (active) | 99.1% |
| Oc1cccc(Nc2nc(NCc3ccccc3)c3ccccc3n2)c1 | -1.72% (inactive) | -16.1% |
| O=C(NC(=S)N1CCCC1)c1ccc(-c2ccccc2)cc1 | 44.2% (active) | 47% |
| Cc1cn2c3c(=O)[nH]c(=O)n(C)c3nc2n1CCCNc1ccccc1 | 34.8% (active) | 31.6% |
| Oc1ccc(Br)cc1-c1nc(-c2cccs2)c(-c2cccs2)[nH]1 | 1.19% (inactive) | -11.5% |
| CCC1=NN(C(=O)c2ccncc2)C(O)(c2ccc(Br)cc2)C1 (configuration not stated) | 97.9% (active) | 93.4% |
| CC(C)(C)c1ccc(OCCn2c(N)nc3ccccc32)cc1 | 70.4% (active) | 90.4% |
| Cc1ccc(NC(=O)c2ccc(OCC(=O)OC3CCCCC3)cc2)cc1 | 53.4% (active) | 78.1% |
| O=C(OCn1nnc2ccccc2c1=O)c1cccs1 | 42.4% (active) | 57.1% |
| CCCC(=O)N1CCN(c2ccc(NC(=O)c3ccc(-c4ccc(Cl)cc4)o3)cc2Cl)CC1 | 0.329% (inactive) | -21.3% |
| CC1CCN(CCNC(=S)Nc2ccc(F)cc2)CC1 | 0.916% (inactive) | -24% |
| CCOC(=O)COc1ccc2c(=O)c(-c3ccc(OC)c(OC)c3)c(C(=O)OCC)oc2c1 | 34.4% (active) | 64.4% |
| Brc1ccc(Nc2nc(-c3ccccn3)cs2)cc1 | 91% (active) | 94.1% |

| SMILES | inhibition [1] | inhibition [2] |
| --- | --- | --- |
| COc1ccc(C(C)(C)C)cc1NC(=S)Nc1ccc(Cl)c(Cl)c1 | 0.0351% (inactive) | -14.6% |
| O=C(c1ccc(Cl)cc1)c1ccc(CSc2nnc(-c3ccccc3)o2)o1 | 97.4% (active) | 96.9% |
| Cc1cc(C)c2c(c1)c(-c1ccccc1)c(-c1ccccc1)n2CC(O)CN1CCN(CCO)CC1 (configuration not stated) | 48.4% (active) | 39.3% |
| CCOC(=O)c1cccc(NC(=O)C(Cl)Cl)c1 | 47.5% (active) | 52.3% |
| CN(C)c1ccc(Nc2nc(-c3ccccn3)cs2)cc1 | 54.1% (active) | 38.2% |
| O=[n+]1c2ccccc2n([O-])c2ccccc21 | 98.3% (active) | 98.8% |
| CCOC(=O)c1c(NC(=O)c2cccc(OC)c2)sc(C)c1-c1ccccc1 | 0.932% (inactive) | -15.9% |
| O=C(Nc1sc2c(c1C(=O)Nc1ccccc1)CCC2)c1cccc(Br)c1 | 0.927% (inactive) | -1.38% |
| CCCOc1ccccc1-c1nc(SCC(=O)OCC)n[nH]1 | 2.36% (active) | 37.9% |
| Fc1cccc2sc(Nc3nc(-c4ccccn4)cs3)nc12 | 99.5% (active) | 101% |
| Cc1ccc(Nc2ccc(-n3ccnc3)nn2)cc1Cl | 42% (active) | 27.3% |
| O=C(c1ccco1)N(CCCn1ccnc1)c1nc2c(F)cccc2s1 | 91.1% (active) | 97.4% |
| CCc1cc(I)ccc1NC(=O)c1ccc([N+](=O)[O-])o1 | 98% (active) | 98.3% |
| CCC(C)Oc1ccc(C(=O)NC(=S)Nc2ccc3c(c2)COC3=O)cc1 (configuration not stated) | 30.7% (active) | 25.2% |
| Cc1cc(Nc2ccccc2)n(-c2nc3ccccc3[nH]2)n1 | 86.8% (active) | 93.2% |
| Nc1nnc(Sc2ncccc2[N+](=O)[O-])s1 | 98.8% (active) | 98.6% |
| Cc1sc2ncn(C(C)C(=O)OC3CCCCC3)c(=O)c2c1C (configuration not stated) | 6.18% (inactive) | 8.72% |
| O=C(COc1ccc(C(=O)NCc2ccccc2)cc1)OC1CCCCC1 | 37.7% (active) | 52.9% |
| Cc1cccc2sc(N(CCCn3ccnc3)C(=O)c3ccco3)nc12 | 98.6% (active) | 99.8% |

| SMILES | inhibition [1] | inhibition [2] |
| --- | --- | --- |
| Cc1ccc(C)c(-c2nnc(NC(=O)c3ccccc3F)o2)c1 | 80.6% (active) | 85.5% |
| COc1ccc2c(c1)CCC1Sc3ccccc3N=C21 (configuration not stated) | 1.21% (inactive) | 17% |
| COc1ccc(-c2nnc(NC(=O)c3ccc(Cl)s3)o2)cc1 | 75.4% (active) | 80.6% |
| CCOc1cc(C(=O)ON=C(N)Cc2ccc(Cl)cc2Cl)cc(OCC)c1OCC | 4.39% (inactive) | -6.22% |
| CCCC(=O)OCCNc1cc(SCc2ccco2)c2nonc2c1[N+](=O)[O-] | 22% (inactive) | 21% |
| Cc1ccc(-c2nnc(NC(=O)c3ccccc3C)o2)c(C)c1 | 84.4% (active) | 87.2% |
| Brc1c(OCCCn2ccnc2)ccc2ccccc12 | 98.3% (active) | 99% |
| O=C(NCCSc1c[nH]c2ccccc12)c1cc2ccccc2oc1=O | 20.8% (active) | 42.8% |
| COC(=O)COc1ccc2cc(-c3ccc(OC)c(OC)c3)c(=O)oc2c1 | 26.7% (active) | 45% |
| O=C(C=Cc1cccc(C(F)(F)F)c1)Nc1cccc(Br)c1 | 9.1% (inactive) | 9.88% |
| CC(C)Cc1cc(C(=O)Nc2c(F)cc(F)cc2Br)no1 | 22.3% (active) | 57.6% |
| O=C(Nc1nnc(-c2ccc3c(c2)CCCC3)o1)c1ccc(Cl)cc1Cl | -1.63% (inactive) | -9.7% |
| Cc1ccc(-c2nc3c(cnn3-c3ccccc3)c(=O)o2)cc1 | 4.19% (inactive) | -0.344% |
| O=C1N(Cc2ccccc2Cl)c2ccc(Br)cc2C1(O)c1c[nH]c2ccccc12 (configuration not stated) | 10.6% (inactive) | -0.98% |
| c1ccc2c(NCCc3c[nH]c4ccccc34)c3ccccc3nc2c1 | 27.2% (active) | 59.7% |
| NC(=O)c1c(NC(=O)c2cc3ccccc3oc2=O)sc2c1CCCCCC2 | 3.53% (inactive) | -10.8% |
| COc1ccc(N2CCN(Cc3nc(N)nc(Nc4ccc(C)c(Cl)c4)n3)CC2)cc1 | 27.3% (active) | 55.4% |
| CC(C)(C)C(=O)Nc1nnc(-c2ccc(Br)cc2)o1 | 90.8% (active) | 84.1% |
